MsrA inh – inhibitors of bovine MsrA | purified bovine MsrA, absorbance read-out | inhibition, % at 15.5 µM | 0.75% of 360,000 active; in the data active means inhibition above about 4.5%
MsrA act – bovine methionine sulfoxide reductase A activation | purified bovine MsrA, absorbance read-out | activation, % at 10.6 µM | 0.3% of 360,000 active | AID 602163; in the data active means activation above about 7.5%
sPLA2-III inh – Blocks human group III sPLA2 activity; 0.56% of 370,000 active; inhibition, % at 12.2 µM; AID 743126; QFRET BODIPY PC-A2 liposome hydrolysis, fluorescence; Q9NZ20;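 active means inhibition above mean plus 3 SD of compounds lying within the high and low control bounds, cut at about 19% in these data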
Target sequence (Q9NZ20 whole entry, looked up): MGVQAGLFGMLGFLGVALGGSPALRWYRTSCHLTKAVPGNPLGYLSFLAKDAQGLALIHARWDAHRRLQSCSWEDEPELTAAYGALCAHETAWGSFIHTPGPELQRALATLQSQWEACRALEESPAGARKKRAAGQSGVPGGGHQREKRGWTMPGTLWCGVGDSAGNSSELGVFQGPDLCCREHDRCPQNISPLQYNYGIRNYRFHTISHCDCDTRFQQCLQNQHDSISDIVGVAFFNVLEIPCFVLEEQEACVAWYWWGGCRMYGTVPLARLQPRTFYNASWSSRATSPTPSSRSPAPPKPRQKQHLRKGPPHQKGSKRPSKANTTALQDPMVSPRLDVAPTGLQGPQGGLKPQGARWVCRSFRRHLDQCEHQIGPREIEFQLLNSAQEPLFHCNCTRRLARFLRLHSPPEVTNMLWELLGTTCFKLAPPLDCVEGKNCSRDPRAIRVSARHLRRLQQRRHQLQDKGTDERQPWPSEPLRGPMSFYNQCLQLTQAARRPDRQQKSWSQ
rCAG RNA binder – binds r(CAG) RNA repeats; r(CAG) RNA repeat, TO-PRO-1 dye displacement fluorescence; inhibition, % at 3 µM; 1.3% of 370,000 active; AID 651821;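 active means inhibition above the plate cutoff, the mean of all test compounds on that plate plus 3 SD, cut at about 35% in these data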;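 further: higher means more dye released from RNA so lower well fluorescence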
Each line names hits and unclear results; the compound was inactive in the other large screens. An excerpt weighted towards active compounds, which were near 2.8% of everything screened.

O=C1OCCN1C(=O)[C@H]1[C@H](c2ccc([N+](=O)[O-])cc2)C(c2ccc(F)cc2)=NN1c1ccc(Br)cc1	MsrA inh 4.7
BrC(=C\c1ccccc1)/C=N/Nc1ccc2nncn2n1	MsrA inh 4.5
Cc1cc(-n2c(C)cc(C(=O)CSc3ccc4c(c3)OCCO4)c2C)no1	MsrA act 24
CC(C)c1noc2ncc(C(=O)c3cc(Cl)cc(Cl)c3O)cc12	rCAG RNA binder 47
NC(=S)N=Nc1c(O)[nH]c2ccc(F)cc12	MsrA inh 4.5
Cc1nn(CCCC(=O)Nc2sc3c(c2C#N)CCC3)c(C)c1[N+](=O)[O-]	MsrA inh 24.7
O=C(CCCN1C(=O)/C(=C/c2ccc3c(c2)OCO3)SC1=S)Nc1cccc(C(=O)O)c1	rCAG RNA binder 51.1
O=C(Nc1ccc2nc(-c3ccco3)c(-c3ccco3)nc2c1)N1CCN(c2ccccn2)CC1	rCAG RNA binder 44.5
COc1ccc(/C=N/NC(=O)c2nnn(-c3nonc3N)c2-c2cccs2)cc1OC	MsrA inh 4.6
CCOc1ccc(C(=O)NCCN2CCCC2)cc1	none
CCOC(=O)c1sc(NNC(=O)c2ccc(C)cc2)nc1C	none
COc1ccc(/C=C/c2nc(-c3ccccc3O)n[nH]2)cc1OC	rCAG RNA binder 47.9
CCOC(=O)c1nc(NNC(=O)c2ccc([N+](=O)[O-])cc2)sc1C	rCAG RNA binder 36.8
COCC(C)N1C(=O)Cc2c1nc(N)c1c(N)nc(N3CCN(c4ccccc4F)CC3)c(C#N)c21 (configuration not stated)	sPLA2-III inh 24.7
Nc1c(C(=O)Nc2ccccc2)sc2nc(-c3ccco3)ccc12	rCAG RNA binder 34.6
CCc1nnc(NC(=O)CSc2sc3c(O)cc(=O)[nH]c3c2C#N)s1	rCAG RNA binder 56.7
Cc1csc2nnc(N)n12	none
COc1ccc(C(=O)NNC(=O)Cc2nc3ccccc3n2C)cc1	none
O=C(CCN1C(=O)/C(=C/c2cccs2)SC1=S)Nc1cccc(O)c1	none
Oc1[nH]c2ccccc2c1C1=NCCCCC1	MsrA inh 4.6
COc1ccc(-c2nc3ncccc3o2)cc1NC(=O)c1ccco1	MsrA inh 4.6
CCN(CCCNC(=O)C1CCC(=O)N1Cc1ccc(F)cc1)c1cccc(C)c1 (configuration not stated)	MsrA act 10.6
O=C(OCc1ccccc1)c1ccc(NCc2cc(O)ccc2O)cc1	sPLA2-III inh 25.7
Cc1ccc(CN2CCNC(=O)C2CC(=O)N(C)C2CCCCC2)o1 (configuration not stated)	none
C/C(=N\NC(=O)c1ccc(Br)cc1)C1C(=O)c2ccccc2C1=O	rCAG RNA binder 47.6
CCCCNC(=S)N/N=C/c1ccc(C#N)cc1	MsrA inh 4.7
Cc1cc(-n2c(C)cc(C(=O)CSc3ccccn3)c2C)no1	none
COc1ccccc1N1CCN(C(=O)/C=C/c2c(Cl)nc3ccccn23)CC1	MsrA inh 4.6
CC(C(=O)NCCN1C(=O)S/C(=C\c2cccnc2)C1=O)N1C(=O)c2ccccc2C1=O (configuration not stated)	MsrA inh 4.6
Cc1ccc(Cl)cc1NC(=O)CSc1sc2c(O)cc(=O)[nH]c2c1C#N	rCAG RNA binder 35.2
COc1cc(C(=O)NC(=S)N(CCC#N)Cc2cccnc2)cc(OC)c1OC	none
Cn1cccc1/C=C(/C#N)c1ccc(F)cc1	MsrA inh 5.6
CC12CCC(=O)N1C(C(=O)NCCN1C(=O)S/C(=C\c3ccc(OC(F)F)cc3)C1=O)CS2 (configuration not stated)	none
O=[N+]([O-])c1ccc(NCCNS(=O)(=O)c2ccccc2)c(C(F)(F)F)c1	MsrA inh 5.1
CN(C)c1ccc(/C=C(/NC(=O)c2ccccc2)C(=O)NCCN2CCOCC2)cc1	MsrA inh 4.6
CCN(CC)c1ccc(-n2c(O)c(C=C3N=c4ccccc4=N3)sc2=S)cc1	none
CCCOC(=O)Cn1cnc2scc(-c3ccc(C)cc3)c2c1=O	none
CCCCN1C(=O)Nc2ccccc2S1=O (configuration not stated)	none
COc1ccc(/C=N/N=C(\N)c2nonc2N)cc1OC	MsrA inh 4.6
Oc1ccc(Nc2nc(-c3ccccc3O)nc3ccccc23)cc1	rCAG RNA binder 43.4
CS(=O)(=O)N(CC(=O)NC1CC1)c1cccc(F)c1	none
COc1cc2[nH]c(C(=O)Nc3ccc4c(c3)OCCO4)cc2c(OC)c1OC	none
N#Cc1c(-c2ccccc2)nc(SCC(=O)N2c3ccccc3Sc3ccccc32)[nH]c1=O	rCAG RNA binder 89
CCc1nc(NC(=O)c2sc(C)nc2C)sc1C(=O)OC	MsrA inh 4.6
C/C(=N\NC(=S)NCc1ccccc1)c1ccc(C)o1	none
CC(C)(C)OC(=O)N(Cc1ccccc1)Cc1ccccc1OCc1cccc(NC(=O)C2CC2)c1	none
Cc1cccc(OCc2nc(-c3nonc3N)no2)c1C	none
Nc1c2nc(-c3ccccc3)[nH]c(=O)c2nc(=O)n1-c1ccccc1	none
O=C(NC1CCCC1)c1nc(-c2ccco2)oc1-c1ccccc1	rCAG RNA binder 35 (no result: MsrA act)
Nc1ccccc1SC(CC(=O)c1ccccc1)c1cccc([N+](=O)[O-])c1 (configuration not stated)	MsrA act 8.1
O=C1NC(Cc2ccccc2)c2nc3cc(F)ccc3c(=O)n2-c2ncccc21 (configuration not stated)	none
COC(=O)c1c(NC(=O)c2cccs2)sc2c1CCC(C)C2 (configuration not stated)	MsrA act 8.3
O=C(COC(=O)Cc1ccsc1)Nc1ccccc1Cl	none
Cc1ccc(C)c(-n2cc(CN3CCNC(=O)CC3)c(-c3ccccc3)n2)c1	none
CN(c1cc2c(c3c1ccn3C)C1CCC2O1)C1CCCCC1 (configuration not stated)	none
Cc1ccc(C(C)(C)C)cc1S(=O)(=O)Nc1nc2ccccc2nc1Cl	rCAG RNA binder 63.0
COc1cccc(CN(CC(=O)NCc2ccco2)C(=O)CNS(=O)(=O)c2ccccc2)c1	none
O=S(=O)(Nc1nc2ccccc2nc1Cl)c1ccc2ccccc2c1	rCAG RNA binder 48.8
COc1ccc(S(=O)(=O)Nc2ccc(S(=O)(=O)N(C)C)cc2)cc1[N+](=O)[O-]	none
COc1ccc(Cl)cc1NC(=O)CSc1nc2sccc2c(=O)[nH]1	rCAG RNA binder 44.6
O=C(NN1CC(C(=O)OCc2ccc(Cl)cc2Cl)CC1=O)c1ccccc1 (configuration not stated)	none
COC(=O)Cn1c(C)c(C(C)=O)c(C(C)=O)c1C	none
N#C/C(=C\c1ccc(-c2ccc([N+](=O)[O-])cc2)o1)C(=O)Nc1nc(-c2cccs2)cs1	none
CNc1ccc(C=C2C=Cc3ccccc32)cc1	sPLA2-III inh 24.7
CN(C)c1nc(C(=O)Nc2ccccc2)nc(N(C)C)n1	none
O=C(NCCOC(=O)c1ccc(Cl)c(S(=O)(=O)N2CCCCC2)c1)c1ccncc1	none (no result: MsrA inh, sPLA2-III inh, rCAG RNA binder)
O=C(Cc1cccc2ccccc12)Nc1c(F)cccc1F	none
CCn1c(SCC(=O)N2CCCCC2C)nnc1-c1ccco1 (configuration not stated)	none
CC(=O)c1ccc(N(C)C)cc1	none
C=CCc1c(C)nc(-c2ccccc2)nc1Nc1ccccc1O	none
Cc1cc(C)nc(N/N=C/c2cc(C)n(CC(F)(F)F)c2C)n1	MsrA inh 4.6
CC1(C)CC(=O)C(CSC(=O)c2ccccc2)C(=O)C1	none
